# Assay results from PubChem BioAssay AID463173 (ICCB-Longwood Screening Facility, Harvard Medical School, 2010).
# Screen size: about 52,000 compounds; about 4,300 (8.3%) were called active. The full list was thinned out, with actives kept by preference. Unmarked numbers belong to inactive results. Rule as the data show it: active = survival mostly below about 52% (no sharp cut-off); inactive = mostly above about 56%.
# System: DeltatarO mutant
# Assay: growth inhibition of S. aureus wild type versus tarO mutant, primary screen, teichoic acid synthesis inhibitors, RN4220, OD600 (AID 463173)
# Conditions: OD600, 18 h, stronger effect = lower value, screened at 18.75 µg/mL (by protocol)
row,SMILES,survival
1,CCN1/C(=C2\C(=O)N(c3ccc(Cl)cc3)N=C2C)C=Cc2ccccc21,68%
2,O=C(O)Cc1ccc(NC2(c3ccccc3)C(=O)c3ccccc3C2=O)cc1,73%
3,O=C(O)c1nnc(Cl)c2ccccc12,91%
4,O=C(CSc1nnc(-c2ccc3c(c2)OCO3)o1)Oc1ccccc1,87%
5,COc1ccc(-c2cc(C(F)(F)F)nc(SCC(=O)NC(C)c3ccccc3)n2)cc1 (configuration not stated),60%
6,Cc1cccc(OCCOCCn2c(-c3ccc(Cl)cc3)nc3ccccc3c2=O)c1C,60%
7,Cc1cccc(C(=O)Nc2ccc(C(=O)OCc3cc(=O)n4nc(CC(C)C)sc4n3)cc2)c1,99%
8,COc1ccccc1/C=C(\C#N)C(=O)NCC1CCCO1 (configuration not stated),129%
9,CCOC(=O)c1c(C)[nH]c(C)c1S(=O)(=O)NCC(=O)Nc1cc(Cl)ccc1OC,-4% (active)
10,Brc1ccccc1-n1ncc2c1ncn1nc(Cc3ccccc3)nc21,74%
11,COCc1oc2ccc(NS(=O)(=O)c3ccc(C)cc3)cc2c1C(=O)OC,60%
12,O=C(c1ccc(F)cc1)N1CCC(c2nc3ccccc3o2)CC1,83%
13,COc1ccccc1-c1cc(C(=O)NCc2ccccc2)c2c(-c3ccc(C)cc3)[nH]nc2n1,80%
14,CC(=O)Nc1nonc1-c1nnc(SCC(=O)Nc2cccc(C)c2C)n1-c1ccccc1,61%
15,COc1ccc(NC(=O)N2CCc3c(sc4c3CCCC4)C2c2ccccc2OC)cc1 (configuration not stated),54% (active)
16,CCN(CC)C(=O)c1sc(NC(C)=O)c(C(=O)OC)c1C,99%
17,CC1CCN(S(=O)(=O)c2ccc(C(=O)Nc3nc4ccc(F)cc4s3)cc2)CC1,46% (active)
18,CCNC(=S)N1CCC(NC(=O)C23CC4CC(CC(C4)C2)C3)CC1,80%
19,CCOC(=O)c1cc(-c2ccc(C)cc2)n(CC(=O)Nc2ccc(OC)c(Cl)c2)c1C,67%
20,CCCc1cnc2c(c1SCC(=O)Nc1ccc([N+](=O)[O-])cc1)c(=O)n(C)c(=O)n2C,66%
21,Cc1ccc(NC(=O)N2CCN(c3nnc(C)c4c(C)n(-c5ccccc5)nc34)CC2)cc1Cl,94%
22,COc1ccc(-c2cc(OC(=O)c3cccc(Cl)c3)c3c(C)oc(C)c3c(=O)c2)cc1,132%
23,COc1cc(Cl)c(NC(=O)CN(C)S(=O)(=O)c2ccc3c(c2)CCCC(=O)N3)c(OC)c1,83%
24,CCS(=O)(=O)c1oc(-c2ccc(F)cc2)nc1S(=O)(=O)c1ccccc1,-5% (active)

row,SMILES,survival
1,Cc1ccc(NC(=O)Cn2cc(C(=O)C3CC3)c3ccccc32)cc1,148%
2,COc1ccc(NC(=O)c2c(C)oc3ccc(O)c(CN4CCN(Cc5ccccc5)CC4)c23)cc1,56%
3,Cc1ccc(N2CC(NC(=O)C3CC3)CC2=O)cc1C (configuration not stated),94%
4,O=C(C1CC1)N1CCc2cc(Br)cc(S(=O)(=O)Nc3ccc(C(F)(F)F)cc3)c21,41% (active)
5,Cc1cc(C)c2oc(-c3cc(NC(=O)Cc4ccccc4)ccc3Cl)nc2c1,31% (active)
6,COc1cccc(NC(=O)CSc2nc3ccc(NC(=O)c4ccco4)cc3s2)c1,77%
7,Cc1ccc(Cl)cc1NCc1nnc2n1CCCCC2,101%
8,O=C(CCn1c(=O)c2cccn2c2cccnc21)NCc1ccccc1F,100%
9,O=C(Oc1ccccc1)c1ccc(F)cc1,74%
10,CCCN(CCC)CN1C(=O)S/C(=C/c2ccc(N(CC)CC)cc2)C1=O,68%
11,CC(C)CNC(=O)Cc1ccccc1,65%
12,COc1ccc(CCNC(=O)CSc2cn(CCNC(=O)c3c(F)cccc3F)c3ccccc23)cc1OC,79%
13,COc1ccc(-c2cc(C(=O)NCCc3ccccc3)c3c(-c4ccccc4)[nH]nc3n2)cc1,87%
14,CC(C)c1ccc(C(=O)CC2(O)C(=O)N(CCc3ccccc3)c3ccc(Cl)cc32)cc1 (configuration not stated),33% (active)
15,CCOc1ccc(CN2CCc3nc(Nc4ccc5c(c4)OCCO5)ncc3C2)cc1,89%
16,Cc1ccc(N2CCN(c3nc4ccccc4c4nnc(C)n34)CC2)c(C)c1,101%
17,CCOc1cc(-c2nc(-c3ccc(Br)cc3)no2)cc(OCC)c1OCC,118%
18,Cc1ccccc1Nc1c(-c2ccc(Cl)s2)nc2c(C)cccn12,69%
19,CSc1ccc(CCNC(=O)c2cnn(-c3ccccc3)c2-n2cccc2)cc1,46% (active)
20,CCCC12CN3CC(C)(CN(C1)C3c1ccc(OCc3ccccc3)cc1)C2=O (configuration not stated),80%
21,Cc1cc(NC(=O)c2ccc(F)cc2)ccc1-c1cc2ccccc2oc1=O,75%
22,CCN1CCSc2ccc(C(=O)NCc3cccc(F)c3)cc21,61%
23,COc1cccc(C(=O)c2cn(CC(=O)Nc3cccc(C)c3C)c3nc(C)ccc3c2=O)c1,67%
